From PubChem BioAssay (EPA / NIEHS)
The source made the active and inactive calls. How the source made its calls: active means hit-call score of the fitted dose curve at least 0.9, where 1 is the maximum; inactive means score below 0.9.

Assays:
[1] = read-out: Interleukin-1 alpha (IL1a), IL1A (gene 3552); test: BSK_KF3CT_IL1a: BioMAP Diversity Plus: KF3CT Assay for Interleukin-1 alpha (IL1a) Biomarker Activity (AID 2283070); conditions: primary human keratinocytes with fibroblasts; actives raise or lower the signal
Procedure, shortened: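 Readout is IL-1a level by ELISA, compared bidirectionally with DMSO as baseline. Cells: human keratinocytes co-cultured with foreskin fibroblasts, harvested 24 h post-dose.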

[2] = read-out: TIMP metallopeptidase inhibitor 2 (TIMP2), TIMP2 (gene 7077); test: BSK_KF3CT_TIMP2: BioMAP Diversity Plus: KF3CT Assay for TIMP metallopeptidase inhibitor 2 (TIMP2) Biomarker Activity (AID 2283071); conditions: primary human keratinocytes with fibroblasts; actives raise or lower the signal
Procedure, shortened: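 Chemicals were dosed onto human skin primary co-cultures of keratinocytes and foreskin fibroblasts, and TIMP-2 was measured by ELISA after 24 hours. Activity in either direction was fitted relative to DMSO.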

[3] = read-out: Transforming growth factor beta 1 (TGFb1), TGFB1 (gene 7040); test: BSK_KF3CT_TGFb1: BioMAP Diversity Plus: KF3CT Assay for Transforming growth factor beta 1 (TGFb1) Biomarker Activity (AID 2283072); conditions: primary human keratinocytes with fibroblasts; actives raise or lower the signal
Procedure, shortened: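 KF3CT co-culture (keratinocytes + fibroblasts), 24 h exposure → TGF-b1 ELISA → bidirectional fit, DMSO = baseline. Parallel SRB total-protein staining (0.1% SRB, 10% TCA fixation, 560 nm) for cytotoxicity.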

[4] = read-out: C-C motif chemokine 2 (Homo sapiens) (UniProt P13500); test: BSK_KF3CT_MCP1: BioMAP Diversity Plus: KF3CT Assay for Monocyte Chemoattractant Protein 1 (MCP1/CCL2) Biomarker Activity (AID 2283073); conditions: primary human keratinocytes with fibroblasts; actives raise or lower the signal
Procedure, shortened: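 Keratinocytes and foreskin fibroblasts were co-cultured, dosed with chemical, and sampled 24 h later. MCP-1 was quantified by ELISA, and the endpoint was analyzed with bidirectional fitting using DMSO as negative control.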

[5] = read-out: Matrix Metallopeptidase 9 (MMP9), MMP9 (gene 4318); test: BSK_KF3CT_MMP9: BioMAP Diversity Plus: KF3CT Assay for Matrix Metallopeptidase 9 (MMP9) Biomarker Activity (AID 2283074); conditions: primary human keratinocytes with fibroblasts; actives raise or lower the signal;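 on AC50: MMP9 protein level quantified by ELISA in the co-culture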
Procedure, shortened: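 Values come from bidirectional fitting relative to DMSO of MMP-9 levels, which were measured by ELISA. Measurements were taken 24 h after chemical dosing of a keratinocyte and foreskin fibroblast co-culture.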

[6] = read-out: urokinase plasminogen activator (uPA), PLAU (gene 5328); test: BSK_KF3CT_uPA: BioMAP Diversity Plus: KF3CT Assay for urokinase plasminogen activator (uPA) Biomarker Activity (AID 2283075); conditions: primary human keratinocytes with fibroblasts; actives raise or lower the signal
Procedure, shortened: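 Values derive from bidirectional fitting against DMSO controls. Keratinocyte/foreskin fibroblast co-cultures received chemical; 24 h later uPA was detected by ELISA, with SRB total-protein staining in parallel wells for overt cytotoxicity.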

[7] = read-out: E-selectin (Homo sapiens) (UniProt P16581); test: BSK_LPS_Eselectin: BioMAP Diversity Plus: LPS Assay for Eselectin Biomarker Activity (AID 2283077); conditions: primary human HUVEC with PBMC; actives raise or lower the signal
Procedure, shortened: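 Signal of E-selectin, detected by ELISA, served as the endpoint; cells were umbilical vein endothelium with PBMC, read 24 h after treatment. DMSO defined baseline, and both increases and decreases were fitted.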

[8] = read-out: Interleukin-8 (IL8), CXCL8 (gene 3576); test: BSK_LPS_IL8: BioMAP Diversity Plus: LPS Assay for Interleukin-8 (IL8) Biomarker Activity (AID 2283078); conditions: primary human HUVEC with PBMC; actives raise or lower the signal
Procedure, shortened: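 Endothelial cells and PBMC from human donors are co-cultured, treated with chemicals and LPS, then assayed for IL-8 by ELISA after 24 h. Parallel SRB staining (0.1% SRB after 10% TCA fixation, 560 nm) flags cytotoxicity.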

[9] = read-out: Interleukin-1 alpha (IL1a), IL1A (gene 3552); test: BSK_LPS_IL1a: BioMAP Diversity Plus: LPS Assay for Interleukin-1 alpha (IL1a) Biomarker Activity (AID 2283080); conditions: primary human HUVEC with PBMC; actives raise or lower the signal
Procedure, shortened: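 Measured: IL-1 alpha via ELISA at 24 h in LPS-activated human umbilical vein endothelium–PBMC co-culture. Baseline: DMSO, bidirectional fitting.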

[10] = read-out: Monocyte Chemoattractant Protein-1 (MCP1), CCL2 (gene 6347); test: BSK_LPS_MCP1: BioMAP Diversity Plus: LPS Assay for Monocyte Chemoattractant Protein-1 (MCP1) Biomarker Activity (AID 2283081); conditions: primary human HUVEC with PBMC; actives raise or lower the signal;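 on AC50: secreted MCP-1 protein quantified by ELISA in culture supernatant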
Procedure, shortened: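 LPS-stimulated HUVEC/PBMC co-culture; chemical, 24 h; MCP-1 by ELISA; bidirectional fit vs DMSO; cytotoxicity via SRB (0.1% stain, 10% TCA fix, 560 nm) in parallel wells.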

[11] = BSK_LPS_PGE2: BioMAP Diversity Plus: LPS Assay for Prostaglandin E2 (PGE2) Biomarker Activity (AID 2283082); conditions: primary human HUVEC with PBMC; actives raise or lower the signal
Procedure, shortened: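 Compounds were added to the LPS co-culture of endothelium and PBMC, and PGE2 was measured by ELISA after 24 h. Responses in either direction were fitted with DMSO as baseline.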

[12] = read-out: Macrophage colony-stimulating factor (MCSF), CSF1 (gene 1435); test: BSK_LPS_MCSF: BioMAP Diversity Plus: LPS Assay for Macrophage colony-stimulating factor (MCSF) Biomarker Activity (AID 2283083); conditions: primary human HUVEC with PBMC; actives raise or lower the signal
Procedure, shortened: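 Compound is added to a human vascular primary co-culture of umbilical vein endothelium and blood mononuclear cells. After 24 h, M-CSF is quantified by ELISA. Signal changes are fitted in both directions against DMSO.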

[13] = read-out: Tissue Factor, F3 (gene 2152); test: BSK_LPS_TissueFactor: BioMAP Diversity Plus: LPS Assay for Tissue Factor Biomarker Activity (AID 2283084); conditions: primary human HUVEC with PBMC; actives raise or lower the signal
Procedure, shortened: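 In this co-culture system of umbilical vein endothelium with PBMC, stimulated with LPS, cell-surface CD142 is detected by ELISA at 24 h. Endpoint values derive from bidirectional fitting, DMSO serving as baseline.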

[14] = read-out: Tumor necrosis factor (Homo sapiens) (UniProt P01375); test: BSK_LPS_TNFa: BioMAP Diversity Plus: LPS Assay for Tumour Necrosis Factor alpha (TNFa) Biomarker Activity (AID 2283085); conditions: primary human HUVEC with PBMC; actives raise or lower the signal;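 on AC50: TNFa protein level quantified by ELISA in the co-culture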
Procedure, shortened: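 Cells (umbilical vein endothelium plus peripheral blood mononuclear cells) were dosed with chemical, incubated 24 h, then TNFa was quantified by ELISA; values derive from bidirectional fitting with DMSO as baseline.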

[15] = read-out: Vascular cell adhesion molecule 1 (VCAM1), VCAM1 (gene 7412); test: BSK_LPS_VCAM1: BioMAP Diversity Plus: LPS Assay for Vascular cell adhesion molecule 1 (VCAM1) Biomarker Activity (AID 2283086); conditions: primary human HUVEC with PBMC; actives raise or lower the signal
Procedure, shortened: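 Cells are dosed in an LPS-stimulated endothelial/mononuclear co-culture and, after 24 h, VCAM-1 is quantified by ELISA. Activity in either direction is fitted relative to the DMSO negative control.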

CD38, CD38 (gene 952) = test: BSK_SAg_CD38: BioMAP Diversity Plus: SAg Assay for CD38 Biomarker Activity (AID 2283087); conditions: primary human HUVEC with PBMC; actives raise or lower the signal
Procedure, shortened: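 CD38 quantified by ELISA (fluorescence) in a superantigen-activated endothelial cell–PBMC co-culture at 24 h post-dose. Activity fitted in both directions relative to DMSO; parallel SRB and Alamar Blue cytotoxicity read-outs.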

CD40, CD40 (gene 958) [16] = test: BSK_SAg_CD40: BioMAP Diversity Plus: SAg Assay for CD40 Biomarker Activity (AID 2283088); conditions: primary human HUVEC with PBMC; actives raise or lower the signal
Procedure, shortened: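 Fluorescence ELISA read-out of CD40 from umbilical vein endothelium plus peripheral blood mononuclear cells, sampled 24 h after dosing. Values come from bidirectional curve fitting with DMSO as baseline.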

CD40, CD40 (gene 958) [17] = test: BSK_LPS_CD40: BioMAP Diversity Plus: LPS Assay for CD40 Biomarker Activity (AID 2283076); conditions: primary human HUVEC with PBMC; actives raise or lower the signal
Procedure, shortened: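 CD40 signal, measured by ELISA, is fitted in both directions relative to DMSO vehicle. The system is an LPS-driven human vascular primary co-culture of endothelial cells and PBMC, sampled 24 h after compound addition.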

CD69, CD69 (gene 969) = test: BSK_SAg_CD69: BioMAP Diversity Plus: SAg Assay for CD69 Biomarker Activity (AID 2283089); conditions: primary human HUVEC with PBMC; actives raise or lower the signal;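 on AC50: cell surface CD69 protein quantified by ELISA with fluorescence detection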
Procedure, shortened: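 Values derive from bidirectional fitting relative to DMSO vehicle. Cells: umbilical vein endothelium plus peripheral blood mononuclear cells, treated 24 h before fluorescent ELISA for CD69.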

[18] = BSK_LPS_SRB: Viability Assessment in the BioMAP Diversity Plus: LPS Assay (AID 2283079); conditions: primary human HUVEC with PBMC;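 further: total protein by sulforhodamine B absorbance as a cytotoxicity measure; measured one day after compound addition; fitted in both directions against DMSO so loss or gain of signal counts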
Procedure, shortened: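 Overt cytotoxicity was gauged by sulforhodamine B total-protein staining in a primary human vascular endothelial and mononuclear cell co-culture 24 h post-dosing. Activity was fitted in both directions relative to DMSO.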

Measured: AC50

E-selectin (Homo sapiens), sequence (P16581 whole entry, looked up): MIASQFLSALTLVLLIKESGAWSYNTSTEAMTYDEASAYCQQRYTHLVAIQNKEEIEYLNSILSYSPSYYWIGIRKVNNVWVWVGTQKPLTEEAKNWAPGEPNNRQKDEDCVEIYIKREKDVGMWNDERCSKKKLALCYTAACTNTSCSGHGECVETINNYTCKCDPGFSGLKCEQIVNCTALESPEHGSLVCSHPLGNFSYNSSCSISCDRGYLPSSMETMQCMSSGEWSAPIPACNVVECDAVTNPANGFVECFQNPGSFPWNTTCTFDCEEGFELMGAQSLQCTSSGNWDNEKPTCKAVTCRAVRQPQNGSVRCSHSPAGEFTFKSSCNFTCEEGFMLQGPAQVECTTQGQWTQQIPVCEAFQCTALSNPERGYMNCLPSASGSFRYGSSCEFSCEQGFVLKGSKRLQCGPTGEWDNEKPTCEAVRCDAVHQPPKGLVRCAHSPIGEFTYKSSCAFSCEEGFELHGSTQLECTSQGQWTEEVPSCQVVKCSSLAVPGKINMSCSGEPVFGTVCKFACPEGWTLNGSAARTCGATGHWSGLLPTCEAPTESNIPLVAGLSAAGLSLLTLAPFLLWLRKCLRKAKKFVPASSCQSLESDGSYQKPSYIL
Tumor necrosis factor (Homo sapiens), sequence (P01375 whole entry, looked up): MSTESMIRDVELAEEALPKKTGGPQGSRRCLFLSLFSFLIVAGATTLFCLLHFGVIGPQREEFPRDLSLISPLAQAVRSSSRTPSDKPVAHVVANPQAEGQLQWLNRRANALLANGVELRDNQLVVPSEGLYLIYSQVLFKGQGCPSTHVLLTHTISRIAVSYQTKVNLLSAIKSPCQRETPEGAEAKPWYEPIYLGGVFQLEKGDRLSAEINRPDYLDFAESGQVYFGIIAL

COS(C)(=O)=O
not listed: CD40, CD40 (gene 958) [17] | CD69, CD69 (gene 969) | [18]
inactive: all other assays above

CC(C)C(=O)Nc1ccc([N+](=O)[O-])c(C(F)(F)F)c1
not listed: [6] | CD38, CD38 (gene 952) | CD69, CD69 (gene 969) | [18]
inactive: all other assays above

CC[C@H](C)C(=O)O[C@H]1C[C@H](O)C=C2C=C[C@H](C)[C@H](CC[C@@H](O)C[C@@H](O)CC(=O)O)[C@H]21
not listed: [6] | CD38, CD38 (gene 952) | CD69, CD69 (gene 969) | [18]
inactive: all other assays above

COc1cc2c(c(OC)c1OC)-c1ccc(OC)c(=O)cc1[C@@H](NC(C)=O)CC2
active: [5] 0.548 µM | [9] 0.827 µM | [12] 0.493 µM | [14] 2.39 µM | [15] 0.431 µM | CD38, CD38 (gene 952) 0.148 µM | CD40, CD40 (gene 958) [16] 0.218 µM | CD69, CD69 (gene 969) 0.505 µM
not listed: CD40, CD40 (gene 958) [17] | [18]
inactive: all other assays above

O=C(O)c1cccc(C[C@@H]2COc3ccc(OCc4nc5cc(F)ccc5s4)cc3[C@@H]2O)c1
not listed: CD38, CD38 (gene 952) | CD40, CD40 (gene 958) [17] | CD69, CD69 (gene 969)
inactive: all other assays above

Cn1cc[nH]c1=S
not listed: [6] | [18]
inactive: all other assays above

CCCCCCCCCCCCCCO
active: [8] 34 µM | [9] 30.2 µM | [10] 31.2 µM | [12] 31.5 µM | [13] 33.3 µM | [15] 29.6 µM | CD38, CD38 (gene 952) 31.1 µM | CD40, CD40 (gene 958) [16] 34.1 µM
not listed: [7] | CD40, CD40 (gene 958) [17] | CD69, CD69 (gene 969) | [18]
inactive: all other assays above

NC(N)=O
not listed: [6] | [12]
inactive: all other assays above

OCCNCCO
not listed: CD40, CD40 (gene 958) [17]
inactive: all other assays above

O=C(O)c1ccc2c(c1)nc(C(=O)NC1CCN(C3CC3)CC1)n2Cc1cc(-c2ccc(Cl)s2)on1
not listed: CD40, CD40 (gene 958) [17] | [18]
inactive: all other assays above

CC(C)CCCCCCOC(=O)C1CCCCC1C(=O)OCCCCCCC(C)C (configuration not stated)
not listed: [6] | [18]
inactive: all other assays above

NC(=O)NN=Cc1ccc([N+](=O)[O-])o1
active: [15] 12.4 µM
not listed: [6] | CD38, CD38 (gene 952) | CD69, CD69 (gene 969) | [18]
inactive: all other assays above

c1ccc2ncccc2c1
not listed: [6] | CD38, CD38 (gene 952) | [18]
inactive: all other assays above

FC(F)C(F)(F)COCC1CO1 (configuration not stated)
not listed: [3] | CD38, CD38 (gene 952) | CD69, CD69 (gene 969)
inactive: all other assays above

NCC(F)(F)C(F)(F)C(F)(F)C(F)(F)F
not listed: [3] | [6] | CD40, CD40 (gene 958) [17] | CD69, CD69 (gene 969)
inactive: all other assays above
